Compound activity from PubChem.
HepG2 tox: qHTS for Inhibitors of TGF-b: Cytotox Counterscreen; 0.76% of 410,000 active; Potency, µM (titrated, usually from 46.1 µM), for inactives: at the highest dose activity change, negative = cytotoxicity, most hits filed as cytotoxic; HepG2 CAGA-GFP viability, ATP luminescence, 18 h; also: potency is read from the fitted curve at half-maximal effect
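CellTiter-Glo luminescence gave cytotoxicity after 18 hours at 37 degrees C. The cells were HepG2 CAGA-GFP in 1% FBS DMEM, stimulated with 500 pg/mL TGF-beta after compound addition. %Activity was normalised to no-cell wells (complete cell-killing) and DMSO (no toxicity), and curves were fitted and classified.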
IL1B secr inh: qHTS for Inhibitors of Inflammasome Signaling: IL-1-beta AlphaLISA Primary Screen; activity change, % at 57.5 µM; AID 743279, 2014; THP-1 LPS/ATP IL-1B secretion, AlphaLISA, 16 h; stronger effect = lower value; 4.7% of 360,000 active; in the data active = activity change below about -50%; inconclusive = mostly about -30% to -49%; also: % is scaled to controls: 0 for no effect and ±100 for the full control effect
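Secreted IL-1B measured by AlphaLISA bead assay after 16 h compound exposure of THP-1 cells; compounds (final up to 57.5 uM) added 1 h before LPS (250 ng/mL) and ATP (1.25 mM) stimulation; lower signal means less secretion.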
TDP1 cell CPT: qHTS for Inhibitors of human tyrosyl-DNA phosphodiesterase 1 (TDP1): qHTS in cells in presence of CPT | chicken DT40 Tdp1-/-;hTDP1 cells + 20 nM CPT, ATP luminescence, 48 h | AID 686979, 2013 | Potency, µM (top dose mostly 46.2 µM), inactives show top-dose activity change, negative = growth inhibition, most hits filed as inhibitors | 12% of 420,000 active; also: potency is read from the fitted curve at half-maximal effect; % is scaled to controls: 0 for no effect and ±100 for the full control effect; nearly all actives have a fitted effect of over 55% in size
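Chicken DT40 Tdp1-/- cells complemented with human TDP1, 400 cells/well, exposed to compounds plus 20 nM camptothecin for at least 48 h at 37 C; viability read as ATP content by CellTiter-Glo luminescence.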
TGFb SMAD3 inh: qHTS for Inhibitors of TGF-b; HepG2 CAGA-GFP TGF-b/SMAD3 reporter, GFP fluorescence, 18 h; TGF-beta stimulated, 500 pg/mL final; Potency, µM (highest dose often 46.1 µM), without a hit: at the highest dose activity, negative = inhibition, most hits filed as inhibitors; 1.2% of 410,000 active; also: potency is read from the fitted curve at half-maximal effect; % is scaled to controls: 0 for no effect and ±100 for the full control effect; nearly all actives have a fitted effect of over 65% in size
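HEPG2 CAGA-GFP, 1000 cells/well; 2 h settle, 37 C; cpd via pin tool; TGF-b 500 pg/mL final; 18 h, 37 C; GFP imaging ex488/em500-530; %Activity normalised to -TGF-b and +DMSO controls; CRC fit, curve class.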
DT40 TDP1 no CPT: qHTS for Inhibitors of human tyrosyl-DNA phosphodiesterase 1 (TDP1): qHTS in cells in absence of CPT; AID 686978, 2013; DT40 Tdp1-/- hTDP1 cells, no CPT, ATP luminescence, 48 h; Potency, µM (series often up to 46.2 µM), for the others: top-dose activity change, negative = growth inhibition, most hits filed as inhibitors; 15% of 420,000 active; also: potency is read from the fitted curve at half-maximal effect; % is scaled to controls: 0 for no effect and ±100 for the full control effect; nearly all actives have a fitted effect of over 55% in size
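Growth of hTDP1-complemented DT40 Tdp1-knockout cells is measured by ATP luminescence after at least 48 hr compound exposure at 37 °C, with DMSO substituting for the 20 nM CPT used in the parallel screen.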
TDP1 inh: qHTS Assay for Inhibitors of Tyrosyl-DNA Phosphodiesterase (TDP1). Tyrosyl-DNA phosphodiesterase 1 (Homo sapiens), Q9NUW8. recombinant TDP1, AlphaScreen DNA substrate cleavage. Potency, µM (series often up to 130 µM), for the others: at the top dose activity change, negative = inhibition, most hits filed as inhibitors. 0.28% of 350,000 active; also: potency is read from the fitted curve at half-maximal effect; % is scaled to controls: 0 for no effect and ±100 for the full control effect; nearly all actives have a fitted effect of over 40% in size
Target sequence (Q9NUW8 whole entry, looked up): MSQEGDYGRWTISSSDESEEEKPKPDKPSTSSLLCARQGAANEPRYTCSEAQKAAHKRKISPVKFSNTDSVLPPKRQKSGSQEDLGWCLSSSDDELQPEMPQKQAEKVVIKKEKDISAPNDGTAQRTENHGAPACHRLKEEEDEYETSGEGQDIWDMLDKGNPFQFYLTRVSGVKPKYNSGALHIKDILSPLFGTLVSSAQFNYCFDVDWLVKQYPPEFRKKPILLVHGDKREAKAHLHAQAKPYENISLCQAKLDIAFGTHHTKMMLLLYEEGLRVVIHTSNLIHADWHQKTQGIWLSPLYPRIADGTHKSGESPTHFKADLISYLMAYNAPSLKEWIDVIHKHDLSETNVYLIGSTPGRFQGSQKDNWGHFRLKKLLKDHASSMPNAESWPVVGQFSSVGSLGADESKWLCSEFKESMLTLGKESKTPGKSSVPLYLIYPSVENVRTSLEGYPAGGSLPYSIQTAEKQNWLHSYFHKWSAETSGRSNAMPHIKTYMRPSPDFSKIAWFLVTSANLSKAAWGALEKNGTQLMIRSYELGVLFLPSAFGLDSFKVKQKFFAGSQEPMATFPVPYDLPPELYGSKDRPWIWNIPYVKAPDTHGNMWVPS
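Recombinant E. coli-expressed Tdp1 (1 nM) preincubated with compound 15 min at RT, then 5'-biotin/3'-phosphotyrosine-FITC DNA substrate (15 nM) added for 5 min. AlphaScreen beads (10 ug/ml) added, 10 min RT; tyrosine-FITC cleavage read as signal loss.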
Active calls of the source: *; ? = inconclusive; · = no result given; [ ] = remark or other dose. Compounds with a hit are over-represented: about 18% of the library has one in this group of screens. Unless noted, calls follow the shape of the dose curve; as a rule, active = well fitted curve in the direction sought with a large enough effect; inconclusive = small, poorly fitted or top-dose-only effect, or another doubt; inactive = no such curve, though single readings can be large; an effect the other way counts as inactive or inconclusive.

SMILES | HepG2 tox | IL1B secr inh | TDP1 cell CPT | TGFb SMAD3 inh | DT40 TDP1 no CPT | TDP1 inh
CNC(=O)C(=O)NCCN1CCN(S(=O)(=O)c2ccc3ccccc3c2)CC1 | 4.9% | 0.0 | 4.2% | -0.1% | -2.1% | ·
Cc1ccccc1SCC(=O)N1CCN(c2ccc(C(F)(F)F)cn2)CC1 | 3.5% | -92.0* | ? | -17.1% | 23.1µM* | 5.4%
Cc1ccc(S(=O)(=O)NCCS(=O)(=O)N2CCN(c3ccc(F)cc3)CC2)cc1 | -18.2% | 3.1 | ? | -11.3% | 11.6µM* | -2.1%
CCC(O)C1CCN(Cc2cn(Cc3ccccc3)nc2-c2cc3ccccc3o2)CC1 (configuration not stated) | -71.7% | 124.2 | ? | ? | ? | 0.0%
CC1=NOC(=O)/C1=C\c1ccc(-c2ccc(Br)cc2)o1 | -81.5% | -98.8* | 13µM* | ? | 11.6µM* | -7.4%
COc1ccccc1CNC(=O)c1cn(C)c(=O)c2cc(OC)c(OC)cc12 | 2.1% | 20.6 | 18.4µM* | -9.0% | 20.6µM* | 6.0%
C#CC1(O)CCCC2C3CCC4CC(OC(C)=O)CCC4(C)C3C(=O)CC21C (configuration not stated) | -19.0% | 3.2 | 23.1µM* | -9.5% | 20.6µM* | ·
COc1ccccc1C(CNC(=O)c1oc2ccccc2c1C)N1CCCC1 (configuration not stated) | -1.7% | -5.9 | ? | 8.9% | 23.1µM* | 1.3%
CC(Sc1ccccc1)C(=O)N1CCN(S(=O)(=O)c2ccccc2F)CC1 (configuration not stated) | 4.2% | -7.2 | -12.2% | -1.2% | -15.3% | 2.9%
O=C(Nc1cc(S(=O)(=O)N2CCOCC2)ccc1Cl)c1ccncc1 | -8.4% | 3.6 | -0.2% | ? | -1.9% | 1.7%
COC(=O)C(C)Nc1cccc(Br)c1 (configuration not stated) | 10.1% | 5.3 | -0.9% | 0.2% | 0.6% | ·
O=C(C[C@@H]1C/C=C\C[C@H](NC(=O)OCC2c3ccccc3-c3ccccc32)C(=O)O[C@H](c2ccccc2)CNC1=O)NCCO | -26.9% | 26.6 | 2.59µM* | -10.5% | 2.06µM* | 3.1%
CC1CCc2onc(C(=O)N3CCN(c4ccccc4)CC3)c2C1 (configuration not stated) | -13.8% | · | -29.7% | -16.2% | -30.0% | 2.1%
Cc1cccc(CNC(=O)C2CCN(c3nnc(-n4c(C)ccc4C)s3)CC2)c1 | -10.3% | · | ? | · | 16.4µM* | 7.6%
CN(C)/C=C/C(=C\C(=O)C(F)(F)F)Nc1ccc(C(F)(F)F)cc1 | -40.3% | 12.7 | ? | ? | 18.4µM* | -1.2%
COc1ccccc1NS(=O)(=O)c1cccc(NC(=O)c2ccc3ccccc3n2)c1 | 8.7% | 14.3 | 20.6µM* | ? | 16.4µM* | 7.0%
COc1ccccc1N1CCN(C(=O)c2ccc3c(c2)N(Cc2cc(C)ccc2C)C(=O)c2ccccc2S3(=O)=O)CC1 | 0.0% | · | -122.6% | · | ? | 5.8%
CCc1nnc(NC(=O)CSc2nnc(-c3ccccc3O)n2-c2ccc(C)cc2C)s1 | 18.0% | 51.3 | ? | ? | 23.1µM* | 5.1%
CSc1cc(-c2ccc(Cl)cc2)c(C(=O)NC(C)C)s1 | -3.5% | -13.9 | 9.2µM* | 2.0% | 11.6µM* | 2.0%
O=C(CS(=O)(=O)c1ccccc1)NCc1ccccc1 | 0.8% | -6.3 | -8.1% | 8.0% | 2.3% | 3.4%
CCN(CC)c1ccc(S(=O)(=O)N2CCOCC2)cc1NC(=O)CSC(=S)N1CCCC1 | -0.5% | ? | 18.4µM* | 0.0% | 10.3µM* | 5.8%
CN(C)CCNc1ncnc2c1sc1nc(-c3ccccc3)c3c(c12)CCCC3 | 14.1µM* | -75.8* | ? | ? | 23.1µM* | ·
CC(C)Cc1nn2c(=O)cc(CSCC(=O)Nc3ccccc3F)nc2s1 | -4.8% | 9.7 | 0.1% | 11.1% | 9.0% | 2.9%
O=C(NCc1ccco1)c1ccc2c(c1)N(Cc1ccccc1)C(=O)CS2=O (configuration not stated) | -1.4% | 9.8 | -27.2% | 3.1% | -8.7% | 0.0%
COc1ccc(C2=C(C)C(=O)N(Cc3ccc(C(=O)NC(C)c4ccccc4)cc3)S2(=O)=O)cc1 (configuration not stated) | -6.3% | · | -12.3% | 1.0% | -19.8% | 4.5%
SMILES | HepG2 tox | IL1B secr inh | TDP1 cell CPT | TGFb SMAD3 inh | DT40 TDP1 no CPT | TDP1 inh
Cc1ccc(-n2ncc3c(=O)n(Cc4cccc(Cl)c4)cnc32)cc1C | 9.6% | · | 2.8% | 20.3% | -16.6% | 2.5%
CC(C)Cc1ccc(C(C)C(=O)OCC(=O)c2c[nH]c3ccccc23)cc1 (configuration not stated) | -79.1% | -24.3 | 10.3µM* | ? | 13µM* | 2.8%
CCOc1ccc(N(C(=O)c2snc(C(N)=O)c2N)C(C(=O)NCC2CCCO2)c2ccco2)cc1 (configuration not stated) | -8.7% | -7.0 | ? | 1.4% | ? | 0.0%
O=C(CCS(=O)(=O)Cc1ccccc1)N1CCN(c2ccc([N+](=O)[O-])cc2)CC1 | -3.7% | -22.3 | ? | -4.8% | ? | -2.7%
COc1ccc(C(=O)NNC(=O)c2ccc3ccccc3n2)cc1 | -12.5% | -98.2* | 16.4µM* | ? | 4.11µM* | -1.5%[56.1 µM]
CC1CCN(S(=O)(=O)c2ccc3c(c2)oc(=O)n3CC(=O)N2CCCCC2)CC1 | -17.1% | · | 8.9% | 1.5% | -0.3% | 3.8%
Cc1nn(C)c(C)c1N1C(=O)c2cccc3c(N)ccc(c23)C1=O | -1.3% | 3.0 | -25.8% | 55.6% | -9.8% | 3.8%
CCN(CC)C(=O)c1sc(NC(=O)c2cccc([N+](=O)[O-])c2)c(C#N)c1C | -1.4% | 1.5 | 20.6µM* | -17.7% | 16.4µM* | -2.7%
CCC(C)c1ccccc1N1CC(C(=O)NCCC2=CCCCC2)CC1=O (configuration not stated) | -6.7% | -3.2 | 18.4µM* | -29.4% | 16.4µM* | 0.2%
Cc1cc(-c2cc(NC=O)c3ncc(-c4cccc(C(=O)NCCN(C)C)c4)n3c2)cc(C)c1O | -95.8% | -3.0 | ? | ? | ? | ·
CC(C)(C)S(=O)(=O)N1C[C@H]2CC/C=C\C/C(c3ccccc3)=C\2[C@@H]1CCO | -12.2% | -8.2 | ? | -2.5% | ? | ·
COCCNC(=O)CSc1nc2cc3c(cc2c(=O)n1CCCC(=O)NCc1ccc2c(c1)OCO2)OCO3 | 17.8% | · | 14.3% | 32.0% | -18.2% | 4.4%
